Experimental data published in the supplement of paper PMC11732987, “Enantioselective OTUD7B fragment discovery through chemoproteomics screening and high-throughput optimisation” (Communications Chemistry, 2025).

Experiments:
Assay in all cases: log2 ratio of Biotin-Ahx-Ub-VS probe labelling (fragment/DMSO); higher = less target engagement (more negative = stronger competition), active = hit call of the paper (q ≤ 0.05, log2 ratio ≤ -1)
Conditions in all cases: compound concentration: 200 uM; treatment time: 3 h
USP42 = biological target: T1, USP42 (UniProt Q9H9J4)
T1 sequence (whole entry): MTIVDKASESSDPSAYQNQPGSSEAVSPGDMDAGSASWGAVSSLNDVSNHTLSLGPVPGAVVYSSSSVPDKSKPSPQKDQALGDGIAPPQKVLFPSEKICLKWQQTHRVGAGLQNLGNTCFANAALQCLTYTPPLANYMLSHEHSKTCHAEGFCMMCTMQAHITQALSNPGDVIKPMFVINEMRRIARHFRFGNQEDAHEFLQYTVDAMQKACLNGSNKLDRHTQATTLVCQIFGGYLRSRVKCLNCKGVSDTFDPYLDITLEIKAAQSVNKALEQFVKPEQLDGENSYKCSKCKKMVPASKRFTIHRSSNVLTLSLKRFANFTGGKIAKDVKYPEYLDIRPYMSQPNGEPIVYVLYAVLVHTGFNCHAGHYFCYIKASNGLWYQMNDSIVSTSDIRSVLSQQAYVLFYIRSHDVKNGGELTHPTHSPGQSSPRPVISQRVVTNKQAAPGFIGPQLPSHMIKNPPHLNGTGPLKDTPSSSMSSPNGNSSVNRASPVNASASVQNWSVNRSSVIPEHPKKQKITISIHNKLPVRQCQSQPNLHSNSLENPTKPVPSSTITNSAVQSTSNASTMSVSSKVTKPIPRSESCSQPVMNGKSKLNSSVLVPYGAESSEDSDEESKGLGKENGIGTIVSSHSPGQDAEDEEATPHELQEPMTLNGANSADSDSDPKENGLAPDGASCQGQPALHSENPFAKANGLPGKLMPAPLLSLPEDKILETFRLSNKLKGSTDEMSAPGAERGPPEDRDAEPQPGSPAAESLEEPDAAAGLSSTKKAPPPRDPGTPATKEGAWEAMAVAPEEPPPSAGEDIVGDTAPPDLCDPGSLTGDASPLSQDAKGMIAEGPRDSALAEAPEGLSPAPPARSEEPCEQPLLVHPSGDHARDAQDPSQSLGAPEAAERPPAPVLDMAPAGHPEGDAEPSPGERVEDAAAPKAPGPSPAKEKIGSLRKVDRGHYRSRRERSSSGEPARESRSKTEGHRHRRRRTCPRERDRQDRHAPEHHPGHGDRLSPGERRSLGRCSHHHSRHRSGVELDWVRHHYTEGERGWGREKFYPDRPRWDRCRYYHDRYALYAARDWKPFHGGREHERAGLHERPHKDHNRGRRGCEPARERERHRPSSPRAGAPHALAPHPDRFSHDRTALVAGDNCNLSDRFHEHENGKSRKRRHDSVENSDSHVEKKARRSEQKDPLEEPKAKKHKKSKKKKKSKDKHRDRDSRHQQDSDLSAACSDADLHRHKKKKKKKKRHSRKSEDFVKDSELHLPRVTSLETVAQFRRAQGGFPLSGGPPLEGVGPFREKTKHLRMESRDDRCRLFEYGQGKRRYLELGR
Outline: (§1)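 Average log2 ratios of fragment over vehicle were obtained by unpaired t-test from global-median-normalised Spectronaut label-free quantities. Proteins with ≥2 unique peptides were included. HEK293T lysate (495 µg per sample) was treated in triplicate with fragment at 200 µM or vehicle for 3 h, then with Biotin-Ahx-Ub-VS at 0.5 µM final for 1 h, and labelled DUBs were NeutrAvidin-enriched and run by diaPASEF LC-MS/MS.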

USP46 = USP46 (UniProt P62068)
Chain of USP46 (P62068 whole entry): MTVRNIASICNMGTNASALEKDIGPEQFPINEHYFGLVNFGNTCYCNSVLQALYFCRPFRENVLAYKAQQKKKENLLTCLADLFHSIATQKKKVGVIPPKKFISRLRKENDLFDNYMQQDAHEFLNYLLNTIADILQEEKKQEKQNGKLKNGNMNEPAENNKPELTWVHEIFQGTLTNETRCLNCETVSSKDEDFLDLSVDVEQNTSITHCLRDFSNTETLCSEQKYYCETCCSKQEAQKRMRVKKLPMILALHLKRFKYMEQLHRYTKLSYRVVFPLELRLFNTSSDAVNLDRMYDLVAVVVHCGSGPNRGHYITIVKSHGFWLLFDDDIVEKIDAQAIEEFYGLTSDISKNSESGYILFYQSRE
Outline: as §1

USP47 = biological target: T2, USP47 (UniProt Q96K76)
T2 sequence (whole entry): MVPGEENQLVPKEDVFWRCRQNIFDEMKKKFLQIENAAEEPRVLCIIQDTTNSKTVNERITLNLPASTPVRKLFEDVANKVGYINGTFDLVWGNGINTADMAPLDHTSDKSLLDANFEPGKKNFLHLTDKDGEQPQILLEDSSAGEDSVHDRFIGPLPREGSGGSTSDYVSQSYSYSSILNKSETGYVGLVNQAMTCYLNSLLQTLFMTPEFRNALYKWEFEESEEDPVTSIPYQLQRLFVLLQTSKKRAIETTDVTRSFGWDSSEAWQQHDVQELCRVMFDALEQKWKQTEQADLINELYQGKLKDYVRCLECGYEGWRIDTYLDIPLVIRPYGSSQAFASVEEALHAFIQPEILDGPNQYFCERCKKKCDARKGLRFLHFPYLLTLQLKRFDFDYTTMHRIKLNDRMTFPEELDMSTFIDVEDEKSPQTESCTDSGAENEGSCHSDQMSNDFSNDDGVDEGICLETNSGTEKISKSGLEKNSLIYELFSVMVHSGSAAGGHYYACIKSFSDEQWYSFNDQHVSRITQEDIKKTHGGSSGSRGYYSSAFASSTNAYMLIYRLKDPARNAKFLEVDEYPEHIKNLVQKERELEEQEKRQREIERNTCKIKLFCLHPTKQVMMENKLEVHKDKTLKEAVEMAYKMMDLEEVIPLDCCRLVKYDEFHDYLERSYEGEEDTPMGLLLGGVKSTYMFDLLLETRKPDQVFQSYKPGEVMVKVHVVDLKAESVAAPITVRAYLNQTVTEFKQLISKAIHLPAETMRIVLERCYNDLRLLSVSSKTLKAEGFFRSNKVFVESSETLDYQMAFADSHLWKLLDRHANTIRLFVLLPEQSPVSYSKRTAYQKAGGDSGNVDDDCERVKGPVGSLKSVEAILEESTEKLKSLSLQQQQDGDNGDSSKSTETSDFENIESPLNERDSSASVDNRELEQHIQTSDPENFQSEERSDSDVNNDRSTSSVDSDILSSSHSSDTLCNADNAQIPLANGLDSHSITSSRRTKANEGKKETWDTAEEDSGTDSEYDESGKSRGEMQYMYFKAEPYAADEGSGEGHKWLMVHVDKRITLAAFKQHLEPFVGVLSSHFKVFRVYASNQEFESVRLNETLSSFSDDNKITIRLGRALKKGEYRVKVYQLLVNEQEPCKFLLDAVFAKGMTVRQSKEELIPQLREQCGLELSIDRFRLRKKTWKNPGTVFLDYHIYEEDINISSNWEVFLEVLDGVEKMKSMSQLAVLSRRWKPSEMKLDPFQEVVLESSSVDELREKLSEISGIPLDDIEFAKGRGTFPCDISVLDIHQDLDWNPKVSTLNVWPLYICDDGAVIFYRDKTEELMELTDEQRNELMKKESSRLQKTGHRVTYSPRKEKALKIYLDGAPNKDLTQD
Outline: as §1

USP48 = biological target: T3, USP48 (UniProt Q86UV5)
T3 sequence (whole entry): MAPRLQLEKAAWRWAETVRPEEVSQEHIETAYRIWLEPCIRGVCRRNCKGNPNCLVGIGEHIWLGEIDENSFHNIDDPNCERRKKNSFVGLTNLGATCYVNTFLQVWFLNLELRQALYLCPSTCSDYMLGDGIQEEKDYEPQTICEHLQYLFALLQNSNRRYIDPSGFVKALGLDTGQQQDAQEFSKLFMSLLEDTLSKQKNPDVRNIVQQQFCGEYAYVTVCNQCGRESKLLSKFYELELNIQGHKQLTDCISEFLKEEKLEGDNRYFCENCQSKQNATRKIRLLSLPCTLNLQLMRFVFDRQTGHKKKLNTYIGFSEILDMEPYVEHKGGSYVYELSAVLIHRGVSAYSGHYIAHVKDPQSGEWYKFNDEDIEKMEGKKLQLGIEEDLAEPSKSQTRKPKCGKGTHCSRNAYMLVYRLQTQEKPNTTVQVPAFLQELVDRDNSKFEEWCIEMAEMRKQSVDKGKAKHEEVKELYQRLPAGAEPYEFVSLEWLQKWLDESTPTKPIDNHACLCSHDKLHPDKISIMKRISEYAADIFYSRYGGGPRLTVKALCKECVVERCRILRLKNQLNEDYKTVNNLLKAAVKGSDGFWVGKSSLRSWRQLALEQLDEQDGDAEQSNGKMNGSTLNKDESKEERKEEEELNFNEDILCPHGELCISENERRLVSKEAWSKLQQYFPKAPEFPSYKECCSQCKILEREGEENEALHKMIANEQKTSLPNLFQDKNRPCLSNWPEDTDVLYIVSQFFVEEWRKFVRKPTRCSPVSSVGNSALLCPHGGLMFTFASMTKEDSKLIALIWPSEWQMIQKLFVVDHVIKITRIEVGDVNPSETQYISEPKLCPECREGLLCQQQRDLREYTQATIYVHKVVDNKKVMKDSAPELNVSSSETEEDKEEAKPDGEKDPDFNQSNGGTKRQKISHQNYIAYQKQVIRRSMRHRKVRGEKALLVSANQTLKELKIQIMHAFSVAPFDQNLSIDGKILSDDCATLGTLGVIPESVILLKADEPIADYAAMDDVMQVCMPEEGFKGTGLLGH
Outline: as §1

USP5 = biological target: T4, USP5 (UniProt P45974)
T4 sequence (whole entry): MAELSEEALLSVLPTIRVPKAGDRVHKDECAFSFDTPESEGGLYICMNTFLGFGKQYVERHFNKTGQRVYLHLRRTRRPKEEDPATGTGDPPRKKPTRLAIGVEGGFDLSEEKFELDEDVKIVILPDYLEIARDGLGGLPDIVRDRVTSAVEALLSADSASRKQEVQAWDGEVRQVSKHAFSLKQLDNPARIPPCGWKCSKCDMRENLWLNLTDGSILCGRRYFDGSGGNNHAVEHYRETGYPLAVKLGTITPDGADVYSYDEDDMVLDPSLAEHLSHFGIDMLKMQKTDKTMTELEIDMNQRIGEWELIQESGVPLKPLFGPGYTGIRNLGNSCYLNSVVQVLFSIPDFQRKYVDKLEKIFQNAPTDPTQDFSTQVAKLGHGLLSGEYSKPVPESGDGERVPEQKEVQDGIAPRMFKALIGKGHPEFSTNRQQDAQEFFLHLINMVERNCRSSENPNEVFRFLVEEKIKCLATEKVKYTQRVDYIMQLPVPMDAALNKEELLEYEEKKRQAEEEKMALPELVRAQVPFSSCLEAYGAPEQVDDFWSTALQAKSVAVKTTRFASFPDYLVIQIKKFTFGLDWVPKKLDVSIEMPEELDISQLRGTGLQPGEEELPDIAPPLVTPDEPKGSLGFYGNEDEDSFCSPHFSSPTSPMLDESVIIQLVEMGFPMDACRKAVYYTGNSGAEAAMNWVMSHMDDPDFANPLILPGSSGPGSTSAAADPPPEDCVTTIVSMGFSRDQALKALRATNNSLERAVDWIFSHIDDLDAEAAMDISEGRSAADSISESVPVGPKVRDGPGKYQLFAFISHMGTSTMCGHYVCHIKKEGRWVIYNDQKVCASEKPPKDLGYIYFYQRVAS
Outline: as §1

USP54 = USP54 (UniProt Q70EL1)
Chain of USP54 (Q70EL1 whole entry): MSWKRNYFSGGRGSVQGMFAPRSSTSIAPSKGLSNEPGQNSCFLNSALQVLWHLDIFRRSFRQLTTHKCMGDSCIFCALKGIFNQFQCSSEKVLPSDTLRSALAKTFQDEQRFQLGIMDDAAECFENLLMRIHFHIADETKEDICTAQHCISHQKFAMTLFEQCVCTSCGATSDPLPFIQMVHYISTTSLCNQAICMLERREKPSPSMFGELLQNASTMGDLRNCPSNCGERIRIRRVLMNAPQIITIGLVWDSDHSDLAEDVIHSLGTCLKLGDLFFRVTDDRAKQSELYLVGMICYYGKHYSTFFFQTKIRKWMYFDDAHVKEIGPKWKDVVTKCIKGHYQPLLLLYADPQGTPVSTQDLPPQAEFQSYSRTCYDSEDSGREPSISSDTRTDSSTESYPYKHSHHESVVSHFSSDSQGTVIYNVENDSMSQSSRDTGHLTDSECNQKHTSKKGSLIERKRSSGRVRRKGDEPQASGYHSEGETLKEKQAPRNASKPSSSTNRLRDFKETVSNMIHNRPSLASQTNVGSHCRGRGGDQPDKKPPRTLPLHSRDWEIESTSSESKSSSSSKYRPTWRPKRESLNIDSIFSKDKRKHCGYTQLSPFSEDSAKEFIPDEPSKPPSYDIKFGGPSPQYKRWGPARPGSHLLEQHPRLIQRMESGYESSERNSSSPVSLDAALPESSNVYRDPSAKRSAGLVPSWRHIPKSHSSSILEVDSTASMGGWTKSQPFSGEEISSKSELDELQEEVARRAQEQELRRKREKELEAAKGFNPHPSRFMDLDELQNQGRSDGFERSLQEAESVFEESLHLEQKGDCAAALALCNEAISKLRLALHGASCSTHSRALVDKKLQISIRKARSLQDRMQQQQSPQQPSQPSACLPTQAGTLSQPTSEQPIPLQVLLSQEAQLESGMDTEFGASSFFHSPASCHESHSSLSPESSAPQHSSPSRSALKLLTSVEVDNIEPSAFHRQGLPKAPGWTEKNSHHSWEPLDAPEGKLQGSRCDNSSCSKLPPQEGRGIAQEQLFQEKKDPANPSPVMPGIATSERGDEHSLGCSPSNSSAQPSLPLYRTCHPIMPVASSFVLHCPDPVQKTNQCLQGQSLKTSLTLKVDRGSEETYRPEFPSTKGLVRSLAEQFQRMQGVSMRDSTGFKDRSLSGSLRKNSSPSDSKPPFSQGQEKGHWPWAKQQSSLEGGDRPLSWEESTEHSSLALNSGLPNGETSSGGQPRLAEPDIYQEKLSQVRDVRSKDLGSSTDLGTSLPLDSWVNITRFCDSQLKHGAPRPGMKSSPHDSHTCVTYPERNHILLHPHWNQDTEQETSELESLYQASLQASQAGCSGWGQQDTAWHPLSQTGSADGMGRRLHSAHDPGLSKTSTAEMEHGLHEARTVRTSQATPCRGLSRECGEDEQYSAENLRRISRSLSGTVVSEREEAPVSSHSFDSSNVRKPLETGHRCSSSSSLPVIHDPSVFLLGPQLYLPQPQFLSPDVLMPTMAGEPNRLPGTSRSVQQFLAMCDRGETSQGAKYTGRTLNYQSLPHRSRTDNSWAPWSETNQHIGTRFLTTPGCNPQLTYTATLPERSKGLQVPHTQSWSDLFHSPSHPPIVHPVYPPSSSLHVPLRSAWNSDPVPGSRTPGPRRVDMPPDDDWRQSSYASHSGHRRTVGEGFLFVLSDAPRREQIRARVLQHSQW
Outline: as §1

USP7 = USP7 (UniProt Q93009)
Chain of USP7 (Q93009 whole entry, looked up): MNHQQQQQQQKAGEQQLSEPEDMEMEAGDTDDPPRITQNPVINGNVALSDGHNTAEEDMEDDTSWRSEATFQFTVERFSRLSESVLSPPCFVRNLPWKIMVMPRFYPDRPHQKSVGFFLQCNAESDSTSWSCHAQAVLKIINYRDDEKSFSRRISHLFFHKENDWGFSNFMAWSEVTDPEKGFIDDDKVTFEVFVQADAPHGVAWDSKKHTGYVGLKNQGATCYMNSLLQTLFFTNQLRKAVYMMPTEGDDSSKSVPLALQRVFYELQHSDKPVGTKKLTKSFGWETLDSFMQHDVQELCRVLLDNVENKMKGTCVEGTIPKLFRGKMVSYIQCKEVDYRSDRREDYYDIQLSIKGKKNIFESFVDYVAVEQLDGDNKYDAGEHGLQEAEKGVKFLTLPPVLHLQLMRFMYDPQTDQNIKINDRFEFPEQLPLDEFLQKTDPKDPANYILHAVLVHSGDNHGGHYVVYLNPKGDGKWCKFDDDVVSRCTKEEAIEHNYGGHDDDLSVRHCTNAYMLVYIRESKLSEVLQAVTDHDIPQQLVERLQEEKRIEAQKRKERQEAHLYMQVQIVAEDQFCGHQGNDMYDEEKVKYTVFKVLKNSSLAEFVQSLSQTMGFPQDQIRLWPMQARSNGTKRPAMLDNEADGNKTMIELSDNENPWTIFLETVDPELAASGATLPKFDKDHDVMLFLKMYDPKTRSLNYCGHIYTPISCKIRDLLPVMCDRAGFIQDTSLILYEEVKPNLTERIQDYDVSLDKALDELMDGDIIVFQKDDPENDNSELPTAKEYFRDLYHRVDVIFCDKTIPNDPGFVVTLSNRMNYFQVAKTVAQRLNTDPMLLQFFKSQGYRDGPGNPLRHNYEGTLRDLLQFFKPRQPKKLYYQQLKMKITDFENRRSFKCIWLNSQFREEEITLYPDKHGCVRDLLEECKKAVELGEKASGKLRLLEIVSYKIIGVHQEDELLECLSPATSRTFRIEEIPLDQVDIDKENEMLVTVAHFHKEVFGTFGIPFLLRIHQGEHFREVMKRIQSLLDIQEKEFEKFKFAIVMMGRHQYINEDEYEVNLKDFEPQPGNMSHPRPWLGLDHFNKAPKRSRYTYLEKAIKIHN
Outline: as §1

USP8 = biological target: T5, USP8 (UniProt P40818)
T5 sequence (whole entry): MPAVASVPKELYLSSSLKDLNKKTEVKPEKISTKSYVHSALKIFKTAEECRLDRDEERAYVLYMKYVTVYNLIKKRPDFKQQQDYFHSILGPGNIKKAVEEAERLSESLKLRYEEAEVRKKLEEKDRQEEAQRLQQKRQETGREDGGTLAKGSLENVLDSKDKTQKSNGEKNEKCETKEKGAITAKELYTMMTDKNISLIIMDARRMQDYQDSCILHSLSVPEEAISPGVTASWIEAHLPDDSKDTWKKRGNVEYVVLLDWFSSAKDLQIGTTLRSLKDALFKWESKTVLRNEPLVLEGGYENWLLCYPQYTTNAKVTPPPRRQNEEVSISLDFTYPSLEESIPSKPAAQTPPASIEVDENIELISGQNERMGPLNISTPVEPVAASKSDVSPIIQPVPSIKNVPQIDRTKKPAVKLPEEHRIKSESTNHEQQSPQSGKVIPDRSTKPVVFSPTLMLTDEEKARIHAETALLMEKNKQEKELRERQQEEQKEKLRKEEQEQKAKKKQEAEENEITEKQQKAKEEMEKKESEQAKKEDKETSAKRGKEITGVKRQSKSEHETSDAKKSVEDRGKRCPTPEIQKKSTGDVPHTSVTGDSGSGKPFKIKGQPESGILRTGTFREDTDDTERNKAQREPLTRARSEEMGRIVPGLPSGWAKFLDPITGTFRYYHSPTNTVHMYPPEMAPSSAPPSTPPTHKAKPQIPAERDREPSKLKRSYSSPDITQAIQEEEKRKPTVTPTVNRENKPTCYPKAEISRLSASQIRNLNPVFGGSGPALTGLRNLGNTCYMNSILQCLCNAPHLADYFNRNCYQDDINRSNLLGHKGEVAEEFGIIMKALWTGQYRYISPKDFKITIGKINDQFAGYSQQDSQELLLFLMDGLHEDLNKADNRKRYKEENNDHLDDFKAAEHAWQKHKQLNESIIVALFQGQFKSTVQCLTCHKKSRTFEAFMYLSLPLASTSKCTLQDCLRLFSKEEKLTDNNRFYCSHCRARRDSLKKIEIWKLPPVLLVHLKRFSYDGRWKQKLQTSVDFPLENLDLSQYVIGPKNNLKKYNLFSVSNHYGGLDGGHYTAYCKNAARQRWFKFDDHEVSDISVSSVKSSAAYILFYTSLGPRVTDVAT
Outline: as §1

USP9X = USP9X (UniProt Q93008)
Outline: as §1

UniProt O00487 = biological target: UniProt O00487
Chain of UniProt O00487 (O00487 whole entry): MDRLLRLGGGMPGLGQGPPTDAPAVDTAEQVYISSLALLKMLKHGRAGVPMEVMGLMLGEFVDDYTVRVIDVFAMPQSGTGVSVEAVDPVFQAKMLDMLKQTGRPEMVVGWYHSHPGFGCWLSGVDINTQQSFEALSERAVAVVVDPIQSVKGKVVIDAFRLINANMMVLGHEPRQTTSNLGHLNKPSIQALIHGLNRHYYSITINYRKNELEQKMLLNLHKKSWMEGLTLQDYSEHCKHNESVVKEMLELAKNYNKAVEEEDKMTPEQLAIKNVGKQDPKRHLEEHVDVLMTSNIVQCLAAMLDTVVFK
Outline: as §1

Measured: log2 ratio of Biotin-Ahx-Ub-VS probe labelling

O=C(CCl)NCCc1ccc(F)cc1
inactive: USP42 0.0996 | USP46 0.235 | USP47 -0.0571 | USP48 -0.229 | USP5 0.066 | USP54 0.699 | USP7 -0.0342 | USP8 -0.0379 | USP9X -0.0191 | UniProt O00487 0.113
